aSyn 5UTR act: Activators working through SNCA 5'UTR binding (MLPCN); alpha-synuclein 5'UTR reporter, activators screen; activity score, % (tested at 7.5 µM), hits read low; hit rate 7.1% among 300,000; AID 1814; in the data active means activity score below about -60%
* = called active by the depositor. A selection follows.

SMILES | aSyn 5UTR act
Cc1ccc(NC(=S)N/C(=N/S(=O)(=O)c2ccccc2)c2ccccc2)cc1 | -205*
CN(C)S(=O)(=O)c1ccc(C(=O)Nc2nnc(-c3ccc4c(c3)CCCC4)o2)cc1 | 69
O=C(CCSCc1ccccc1F)N1CCN(c2ccccn2)CC1 | -78*
CN1CCN(Cc2cc(COCc3ccccc3)c3cccnc3c2O)CC1 | 99
O=C(CSc1nccc(=O)[nH]1)Nc1ccc2c(c1)OCCO2 | -139*
O=C(Nc1cccc(O)c1)c1cc(-c2ccc3c(c2)OCO3)on1 | 69
Oc1ccc(-c2nnc(-c3ccccc3)c(-c3ccccc3)n2)cc1 | -201*
CN(C#N)c1nc(Cl)nc(Nc2cccc(Cl)c2)n1 | -66*
O=C(Nc1ccc2c(c1)oc1ccccc12)C1CC1 | -138*
O=C(O)c1ccccc1-c1ccc(/C=C2\SC(=O)N(c3ccccc3)C2=O)o1 | -72*
Clc1ccc2nc(CSCc3ccccc3)cn2c1 | -167*
O=C(Nc1nc(-c2ccco2)cs1)c1ccccc1 | -181*
O=c1sc(N2CCN(c3ccc(F)cc3)CC2)nc2ccsc12 | -179*
Cn1c(SCc2ccccc2Cl)nc2ccccc21 | -190*
CCOC(=O)c1cccc(NC(=O)c2ccco2)c1 | -77*
COc1ccc(Cl)cc1-c1nc(-c2ccc(NC(=O)c3cccs3)cc2)no1 | -120*
COc1ccc(-c2nnc(-c3ccc(F)cc3)o2)cc1 | -152*
Cc1ccc2oc(-c3cccc(NC(=S)NC(=O)c4cccs4)c3)nc2c1 | -153*
Cc1ccc(CNc2nc3ccccc3s2)s1 | 78
CCCCC(=O)N1CCN(c2nc3ccc(Br)cc3s2)CC1 | -102*
COc1ccc(Nc2oc(COc3ccccc3OC)nc2C#N)cc1 | 98
Cc1cc(NC(=O)c2cnn3cccnc23)no1 | -83*
CC(=O)Cn1cnc2sc(-c3ccccc3)cc2c1=O | -175*
COc1cccc(OC)c1OCCCOc1cccc2cccnc12 | -106*
COc1cc(/C=C/c2ccc3cccc(O)c3n2)ccc1O | -67*
SMILES | aSyn 5UTR act
CCN1/C(=C/C=C/c2oc3ccc4ccccc4c3[n+]2CC)Oc2ccc3ccccc3c21 | 92
CCOc1cccc(C(=O)Nc2cccc(-c3nnc(-c4ccccc4)o3)c2)c1 | -77*
CC(=O)Nc1ccc2nc(-c3cccs3)[nH]c2c1 | -110*
O/C(=C\c1nc2ccccc2[nH]1)c1cccs1 | -200*
Oc1ccc(-c2nnc(-c3ccc(O)cc3)nn2)cc1 | -109*
COc1ccc(NC(=O)CSc2ccccc2)c([N+](=O)[O-])c1 | -106*
Cc1c(C(=O)Nc2nnc(C(F)(F)F)s2)oc2ccccc12 | -236*
CC(=O)C1=NOC(CNc2ncc(C(F)(F)F)cc2Cl)C1 (stereo unspecified) | -86*
Cc1cc(NC(=O)c2cc(C3CC3)on2)no1 | -96*
CC(=O)c1ccc(NC(=O)C(C)NCc2ccccc2Cl)cc1 (stereo unspecified) | -78*
Oc1ccccc1/C=C/c1noc(-c2ccccc2O)n1 | -218*
CCN1CCN(c2cc3c(nn2)Oc2ccccc2N3C)CC1 | -128*
Cc1ncoc1C(=O)Nc1ccc2c(c1)OCCO2 | -63*
COC(=O)C1=C(C)NC(C)=C(C(=O)OCC(C)C)C1c1ccccc1[N+](=O)[O-] (stereo unspecified) | 71
CNC(=O)c1csc(-c2ccc(C)cc2)n1 | -81*
O=C(CCCc1ccccc1)NC12CC3CC(CC(C3)C1)C2 | -151*
O=C(Nc1ccc2ccccc2n1)c1ccccc1Cl | -71*
O=[N+]([O-])c1cc(-c2n(-c3ccccn3)c3ccccc3[n+]2-c2ccccn2)ccc1Cl | -88*
CCOCCCNC(=O)C1CCN(Cc2ccc(OCc3ccccc3)c(OC)c2)CC1 | -117*
Cc1nc2ccc(S(=O)(=O)Nc3cc(-c4nc5cccnc5s4)ccc3C)cc2s1 | -85*
Cc1ccc(C(=O)Nc2ccccc2OC(F)F)cc1 | -62*
O=C1OC(c2ccc(Br)cc2)=N/C1=C\N1CCCCC1 | -95*
Cc1cc(N/N=C/c2ccccc2Br)nc2ccccc12 | -196*
Nc1nnn(CC(=O)N/N=C/C=C/c2ccccc2)n1 | -87*
Cc1occc1C(=O)Nc1sc2c(c1C(N)=O)CCCCC2 | -176*
SMILES | aSyn 5UTR act
CCC(=O)Nc1ccc(-c2ccc(N3CCN(C)CC3)nn2)cc1 | -73*
COc1ccc(C(=O)Nc2ccc(C3CC3(Cl)Cl)cc2)cc1 (stereo unspecified) | -95*
COc1ccc(-c2nc(CCl)cs2)cc1 | -142*
Cc1cc(C)cc(NC(=O)/C=C/c2ccc([N+](=O)[O-])s2)c1 | -244*
Nc1nc(N)c2sc3nc4c(cc3c2n1)CCC4 | -107*
CC(=O)c1cnc(-c2ccccc2Cl)s1 | -82*
O=C(NCC1CC1)c1ccc2c3n(nc2c1)-c1ccc(Cl)cc1CO3 | -166*
Cc1sc2c(c1C)CN(Cc1ccncc1)CN2C(=O)c1ccco1 | -93*
CCN(CC)c1ccc(Nc2nc(-c3cccnc3)cs2)cc1 | -210*
NC(N)=N/N=C/c1ccc(OCc2ccc(Cl)cc2)cc1 | -66*
Cc1ccc(NCC(=O)N/N=C\C(Br)=C\c2ccccc2)cc1 | -65*
Brc1ccc(N=Nc2ccc3ccccc3n2)cc1 | 95
O=C(COc1ccccc1N1C(=O)c2ccccc2C1=O)c1ccc(Cl)cc1 | -87*
Cc1ccc(-n2ncc(Cl)c2C(=O)NCc2ccccc2)cc1 | -83*
COc1cc2ccccc2cc1C(=O)Nc1ccc(O)cc1 | -138*
O=C(Nc1ccccc1)OCCOc1ccccc1Br | -125*
Cc1ccc2oc(-c3ccc(NC(=O)c4ccc5c(c4)OCO5)cc3)nc2c1 | -105*
Cc1cccc(NC(=O)C2Cc3ccccc3O/C2=N\O)c1 (stereo unspecified) | -138*
O=C(Nc1ccc(N2CCOCC2)cc1)c1cnccn1 | 67
O=C(COC(=O)[C@@H]1CCCN1S(=O)(=O)c1ccc(Cl)cc1)NCC(F)(F)F | 31
COc1ccc(CCNC(=O)c2ccc3c(c2)OCCO3)cc1 | -135*
Cc1cc(O)c(C2=Nc3ccccc3SC(c3ccc(Cl)cc3)C2)c(=O)o1 (stereo unspecified) | -261*
COC(=O)C(Cc1ccc(OC(=O)c2ccccc2C)cc1)N1Cc2ccccc2C1=O (stereo unspecified) | -142*
Cc1ccc(OCc2ccc(Br)cc2)c([N+](=O)[O-])n1 | -141*
Oc1cccc(/C=N/c2c(-c3ccco3)nc3ccccn23)c1 | -72*
SMILES | aSyn 5UTR act
c1ccc(-n2ncc3c(N4CCCCC4)ncnc32)cc1 | 94
CCOC(=O)c1ccc(NC(=O)c2n[nH]c(=O)c3ccccc23)cc1 | -90*
Cc1cc(C(=O)Nc2ccc(Cl)cc2)c(C)n1Cc1cccs1 | -67*
Cc1ccc(-n2nc3ccc(N)cc3n2)c(C)c1 | 66
Cc1ccccc1-c1cc(-c2ccccc2O)on1 | -216*
COc1ccc(NC(=O)C(=O)N/N=C\c2ccc(CNC(=O)C(=O)Nc3ccc(C)c(C)c3)o2)c(OC)c1 | 88
COc1ccnc(Oc2ccc3ccccc3c2)c1C#N | -74*
Cc1cc(NC(=O)c2cc(-c3ccco3)on2)nn1Cc1ccc(Cl)cc1 | -71*
CC(=O)COc1ccc2cc(-c3ccccc3)c(=O)oc2c1 | -64*
O=C(CC(Nc1ccc(Cl)cc1)C(=O)O)c1ccccc1 (stereo unspecified) | -69*
CC(=O)Cc1nsc(Nc2ccc3c(c2)OCCO3)n1 | -125*
O=C(NCC1CCCO1)c1c(O)c2ccccc2[nH]c1=O (stereo unspecified) | -140*
CC(C)(C)c1ccc(-c2noc(CCC(=O)NCc3ccco3)n2)cc1 | 77
O=C(NC(=S)Nc1cccnc1Cl)c1ccc(Cl)cc1 | -154*
Cc1nc2ccccc2n1CCCOc1ccccc1 | -89*
COc1ccc(C)cc1N=Nc1ccc(O)c2ncccc12 | 68
Cc1ccc(-n2c(C)cc(/C=c3/sc4nc5ccccc5n4c3=O)c2C)cc1 | 67

Screening data (PubChem)
